# Measurements taken from PubChem BioAssay (EPA / NIEHS).
# Where “and” joins values, the source holds several entries; their conditions need not be identical. Equal values may be shown once. Records with an inconclusive call do not appear. The source holds several records for some structures; these can differ, active in one and inactive in another. Calls of active or inactive are those of the source. Rule for the calls: active = hit-call score of the fitted dose curve at least 0.9, where 1 is the maximum; inconclusive = response in the unintended direction; inactive = score below 0.9.
# Assays:
# [1] = biological target: human Sirtuin 2 (SIRT2), SIRT2 (gene 22933) (UniProt Q8IXJ6); experiment: NVS_ENZ_hSIRT2: NovaScreen (NVS) Enzymatic Assay for human Sirtuin 2 (SIRT2) (AID 2283217)
# Sequence of human Sirtuin 2 (SIRT2), SIRT2 (gene 22933) (Q8IXJ6 whole entry, looked up): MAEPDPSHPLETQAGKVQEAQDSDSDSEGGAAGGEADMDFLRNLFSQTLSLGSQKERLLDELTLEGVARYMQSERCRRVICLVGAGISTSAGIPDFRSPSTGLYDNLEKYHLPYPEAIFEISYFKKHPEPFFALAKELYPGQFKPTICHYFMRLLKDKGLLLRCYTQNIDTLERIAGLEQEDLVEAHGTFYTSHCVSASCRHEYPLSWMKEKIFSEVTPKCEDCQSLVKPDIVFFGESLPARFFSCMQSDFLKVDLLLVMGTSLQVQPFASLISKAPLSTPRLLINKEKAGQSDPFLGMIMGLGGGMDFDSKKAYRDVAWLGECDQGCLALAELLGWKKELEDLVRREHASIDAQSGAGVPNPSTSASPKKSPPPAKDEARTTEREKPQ
# Outline: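 Cell-free recombinant human SIRT2, fluorescent substrate with product separated by electrophoretic mobility shift, 1 hr. Screened in duplicate at 25 uM; hits rerun singly in concentration-response up to 50 uM, relative to DMSO.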
# [2] = biological target: human Sirtuin 3 (SIRT3), SIRT3 (gene 23410) (UniProt Q9NTG7); experiment: NVS_ENZ_hSIRT3: NovaScreen (NVS) Enzymatic Assay for human Sirtuin 3 (SIRT3) (AID 2283222)
# Sequence of human Sirtuin 3 (SIRT3), SIRT3 (gene 23410) (Q9NTG7 whole entry, looked up): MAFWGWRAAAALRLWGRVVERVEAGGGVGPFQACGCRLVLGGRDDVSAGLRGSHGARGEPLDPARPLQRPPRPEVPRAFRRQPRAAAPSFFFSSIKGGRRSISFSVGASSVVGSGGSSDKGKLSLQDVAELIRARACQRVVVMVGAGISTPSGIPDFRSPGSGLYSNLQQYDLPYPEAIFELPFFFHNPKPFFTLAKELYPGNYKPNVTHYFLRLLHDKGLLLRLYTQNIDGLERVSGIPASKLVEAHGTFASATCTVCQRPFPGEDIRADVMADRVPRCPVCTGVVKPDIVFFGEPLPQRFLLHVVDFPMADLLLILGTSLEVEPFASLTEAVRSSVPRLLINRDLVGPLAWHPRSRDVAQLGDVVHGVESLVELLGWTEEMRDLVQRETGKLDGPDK
# Outline: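 Cell-free enzyme assay with recombinant protein and fluorescent substrate, product separated by electrophoretic mobility shift; read 1 hour after dosing. Screened in duplicate at 25 uM, then singleton concentration-response up to 50 uM; loss of signal versus DMSO.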
# [3] = biological target: human Protein Tyrosine Phosphatase Receptor Type M (PTPRM), PTPRM (gene 5797) (UniProt P28827); experiment: NVS_ENZ_hPTPRM: NovaScreen (NVS) Enzymatic Assay for human Protein Tyrosine Phosphatase Receptor Type M (PTPRM) (AID 2283215)
# Outline: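 Cell-free recombinant PTPRM with fluorogenic substrate; product separated from substrate by electrophoretic mobility shift and read by fluorescence, 1.33 h after dosing. Primary screen single concentration (25 uM) in duplicate; actives retested in concentration series; loss of signal versus DMSO.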
# [4] = biological target: human Sirtuin 1 (SIRT1), SIRT1 (gene 23411) (UniProt Q96EB6); experiment: NVS_ENZ_hSIRT1: NovaScreen (NVS) Enzymatic Assay for human Sirtuin 1 (SIRT1) (AID 2283219)
# Outline: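 Cell-free recombinant SIRT1 with a fluorescent substrate; substrate and product separated by electrophoretic mobility shift and read by fluorescence intensity, 1 h after dosing. Primary screen at 25 uM in duplicate; hits re-run in concentration-response up to 50 uM, relative to DMSO.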
# [5] = biological target: rat Adenylate Cyclase, Forskolin Stimulated, Adcy5 (gene 64532) (UniProt Q04400); experiment: NVS_ENZ_rACFSKBinding: NovaScreen (NVS) Enzymatic Assay for rat Adenylate Cyclase, Forskolin Stimulated (AID 2283232)
# Outline: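 Rat forebrain membrane preparation, cell-free, read 1 h after dosing by filter-based scintillation counting. Primary screen in duplicate at 25 uM; actives (e.g. ≥30% inhibition) rerun in concentration-response up to 50 uM; fit versus DMSO.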
# [6] = biological target: human Protein Tyrosine Phosphatase Receptor Type F (PTPRF), PTPRF (gene 5792) (UniProt P10586); experiment: NVS_ENZ_hPTPRF: NovaScreen (NVS) Enzymatic Assay for human Protein Tyrosine Phosphatase Receptor Type F (PTPRF) (AID 2283213)
# Outline: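 Cell-free fluorescence enzyme assay with recombinant protein and substrate; product separated by electrophoretic mobility shift. Read 1 h after dosing, single 25 uM duplicate screen, then concentration-response up to 50 uM; loss of signal vs DMSO.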
# [7] = biological target: human Tyrosine Protein Kinase Receptor Tie-2 (Tie2), TEK (gene 7010) (UniProt Q02763); experiment: NVS_ENZ_hTie2: NovaScreen (NVS) Enzymatic Assay for human Tyrosine Protein Kinase Receptor Tie-2 (Tie2) (AID 2283225)
# Sequence of human Tyrosine Protein Kinase Receptor Tie-2 (Tie2), TEK (gene 7010) (Q02763 whole entry, looked up): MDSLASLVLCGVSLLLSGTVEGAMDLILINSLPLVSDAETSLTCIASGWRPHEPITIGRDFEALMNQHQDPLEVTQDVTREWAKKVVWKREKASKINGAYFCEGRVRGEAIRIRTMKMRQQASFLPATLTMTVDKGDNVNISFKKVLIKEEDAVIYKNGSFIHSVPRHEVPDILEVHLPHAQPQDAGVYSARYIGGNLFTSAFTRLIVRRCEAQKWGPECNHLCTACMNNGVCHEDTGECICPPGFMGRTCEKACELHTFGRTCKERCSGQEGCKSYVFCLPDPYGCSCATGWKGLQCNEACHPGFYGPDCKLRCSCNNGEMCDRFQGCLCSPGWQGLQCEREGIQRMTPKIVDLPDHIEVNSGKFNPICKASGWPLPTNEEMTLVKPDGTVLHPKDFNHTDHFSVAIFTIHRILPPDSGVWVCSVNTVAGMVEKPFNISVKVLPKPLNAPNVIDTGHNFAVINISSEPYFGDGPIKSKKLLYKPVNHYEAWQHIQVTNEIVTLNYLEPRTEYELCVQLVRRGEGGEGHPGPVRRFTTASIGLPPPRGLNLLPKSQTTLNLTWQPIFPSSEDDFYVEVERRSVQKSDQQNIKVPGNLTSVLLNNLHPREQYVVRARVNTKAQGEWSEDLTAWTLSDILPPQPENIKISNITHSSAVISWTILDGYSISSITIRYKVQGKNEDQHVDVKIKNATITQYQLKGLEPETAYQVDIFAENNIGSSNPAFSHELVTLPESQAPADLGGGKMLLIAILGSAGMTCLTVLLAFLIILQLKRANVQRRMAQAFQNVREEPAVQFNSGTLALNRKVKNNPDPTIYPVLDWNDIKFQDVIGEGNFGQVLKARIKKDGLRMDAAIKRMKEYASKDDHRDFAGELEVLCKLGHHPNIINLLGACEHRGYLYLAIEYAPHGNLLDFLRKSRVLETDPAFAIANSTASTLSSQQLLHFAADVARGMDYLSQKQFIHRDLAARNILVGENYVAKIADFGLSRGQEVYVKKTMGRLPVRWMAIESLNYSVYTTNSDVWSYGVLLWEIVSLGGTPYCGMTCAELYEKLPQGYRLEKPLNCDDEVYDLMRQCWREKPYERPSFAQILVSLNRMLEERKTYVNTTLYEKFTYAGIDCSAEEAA
# Outline: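 Recombinant human Tie2 kinase activity was read cell-free by fluorescence with electrophoretic mobility shift, 1 hour after dosing. The screen used 25 uM in duplicate, then concentration-response up to 50 uM. Signal loss was scored against DMSO.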
# [8] = biological target: rat Acetylcholinesterase (AChE), Ache (gene 83817) (UniProt P37136); experiment: NVS_ENZ_rAChE: NovaScreen (NVS) Enzymatic Assay for rat Acetylcholinesterase (AChE) (AID 2283233)
# Outline: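 Rat brain membrane acetylcholinesterase activity measured colorimetrically 0.33 h after compound addition, loss of signal relative to DMSO. Primary screen in duplicate at 25 uM; actives re-run as concentration-response with 50 uM top concentration.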
# [9] = biological target: human Protein Tyrosine Phosphatase Receptor Type C (PTPRC), PTPRC (gene 5788) (UniProt P08575); experiment: NVS_ENZ_hPTPRC: NovaScreen (NVS) Enzymatic Assay for human Protein Tyrosine Phosphatase Receptor Type C (PTPRC) (AID 2283212)
# Outline: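 Yeast-extracted human PTPRC used in a cell-free colorimetric enzyme activity read-out, 1 h after dosing. Primary screen in duplicate at 25 uM; actives rerun in concentration-response up to 50 uM, DMSO as baseline.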
# [10] = biological target: human Rho Associated Coiled-coil Containing Protein Kinase 1 (ROCK1), ROCK1 (gene 6093) (UniProt Q13464); experiment: NVS_ENZ_hROCK1: NovaScreen (NVS) Enzymatic Assay for human Rho Associated Coiled-coil Containing Protein Kinase 1 (ROCK1) (AID 2283214)
# Outline: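 Cell-free recombinant human ROCK1 activity assay; fluorescent substrate and product separated by electrophoretic mobility shift, read 1 h after dosing. Screened in duplicate at 25 uM; loss of signal versus DMSO baseline scored as inhibition.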
# [11] = biological target: human Raf-1 Proto-Oncogene, serine/threonine Kinase (RAF1), RAF1 (gene 5894) (UniProt P04049); experiment: NVS_ENZ_hRAF1: NovaScreen (NVS) Enzymatic Assay for human Raf-1 Proto-Oncogene, serine/threonine Kinase (RAF1) (AID 2283216)
# Outline: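 Cell-free recombinant kinase with specific fluorescent substrate, product separated by electrophoretic mobility shift; read 1 h after dosing. Primary screen at 25 uM in duplicate; hits then run in concentration-response up to 50 uM, fitted as loss of signal versus DMSO.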
# [12] = biological target: human Tropomyosin Receptor Kinase A (TRKA), NTRK1 (gene 4914) (UniProt P04629); experiment: NVS_ENZ_hTrkA: NovaScreen (NVS) Enzymatic Assay for human Tropomyosin Receptor Kinase A (TRKA) (AID 2283224)
# Outline: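 Recombinant human TrkA activity read after 1 h by fluorescence with electrophoretic mobility shift separating substrate and product. Primary screen in duplicate at 25 uM; actives were rerun in concentration-response up to 50 uM. Loss of signal versus DMSO.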
# [13] = biological target: human Vascular Endothelial Growth Factor Receptor 1 (VEGFR1), FLT1 (gene 2321) (UniProt P17948); experiment: NVS_ENZ_hVEGFR1: NovaScreen (NVS) Enzymatic Assay for human Vascular Endothelial Growth Factor Receptor 1 (VEGFR1) (AID 2283226)
# Outline: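 Cell-free assay of recombinant human VEGFR1 kinase with substrate, measured 1 h after dosing; fluorescence with electrophoretic mobility-shift separation of substrate and product, referenced to DMSO; primary screen at 25 uM in duplicate, actives then run in concentration series.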
# [14] = biological target: human Vascular Endothelial Growth Factor Receptor 3 (VEGFR3), FLT4 (gene 2324) (UniProt P35916); experiment: NVS_ENZ_hVEGFR3: NovaScreen (NVS) Enzymatic Assay for human Vascular Endothelial Growth Factor Receptor 3 (VEGFR3) (AID 2283229)
# Sequence of human Vascular Endothelial Growth Factor Receptor 3 (VEGFR3), FLT4 (gene 2324) (P35916 whole entry, looked up): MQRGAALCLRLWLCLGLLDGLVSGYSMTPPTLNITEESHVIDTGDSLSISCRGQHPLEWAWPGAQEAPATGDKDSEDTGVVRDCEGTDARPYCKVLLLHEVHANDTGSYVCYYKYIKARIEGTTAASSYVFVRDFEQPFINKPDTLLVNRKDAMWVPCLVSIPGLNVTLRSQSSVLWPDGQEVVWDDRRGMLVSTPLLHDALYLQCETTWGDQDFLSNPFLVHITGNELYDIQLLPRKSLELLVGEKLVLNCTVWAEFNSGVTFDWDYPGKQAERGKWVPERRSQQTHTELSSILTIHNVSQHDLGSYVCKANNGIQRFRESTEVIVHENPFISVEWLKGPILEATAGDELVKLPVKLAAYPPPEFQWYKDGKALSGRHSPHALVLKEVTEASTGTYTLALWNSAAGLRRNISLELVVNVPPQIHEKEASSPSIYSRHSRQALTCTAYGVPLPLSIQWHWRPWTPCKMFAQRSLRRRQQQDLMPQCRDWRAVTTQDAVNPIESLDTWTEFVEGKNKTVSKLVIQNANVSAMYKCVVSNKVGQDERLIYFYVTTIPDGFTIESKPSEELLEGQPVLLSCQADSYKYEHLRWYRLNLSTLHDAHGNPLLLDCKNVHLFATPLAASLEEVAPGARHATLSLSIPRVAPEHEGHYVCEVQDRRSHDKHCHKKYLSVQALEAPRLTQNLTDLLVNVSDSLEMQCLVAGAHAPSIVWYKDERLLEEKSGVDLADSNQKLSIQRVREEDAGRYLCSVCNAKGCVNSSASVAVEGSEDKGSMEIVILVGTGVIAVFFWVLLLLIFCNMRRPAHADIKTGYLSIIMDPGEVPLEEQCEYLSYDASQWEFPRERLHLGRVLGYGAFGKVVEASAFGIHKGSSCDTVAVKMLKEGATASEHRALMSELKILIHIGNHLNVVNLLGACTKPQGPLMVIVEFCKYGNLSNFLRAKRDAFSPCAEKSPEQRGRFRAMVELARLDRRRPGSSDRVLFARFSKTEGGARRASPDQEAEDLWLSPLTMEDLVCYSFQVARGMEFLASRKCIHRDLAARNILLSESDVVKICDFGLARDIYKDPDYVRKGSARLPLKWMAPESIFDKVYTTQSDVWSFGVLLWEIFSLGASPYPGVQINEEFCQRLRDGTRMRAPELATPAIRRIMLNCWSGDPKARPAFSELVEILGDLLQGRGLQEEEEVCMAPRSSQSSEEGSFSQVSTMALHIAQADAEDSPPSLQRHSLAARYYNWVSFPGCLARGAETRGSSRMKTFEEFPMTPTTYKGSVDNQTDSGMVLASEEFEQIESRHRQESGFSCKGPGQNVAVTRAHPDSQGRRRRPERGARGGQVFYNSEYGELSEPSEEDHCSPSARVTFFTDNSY
# Outline: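 Cell-free recombinant VEGFR3 kinase reaction with fluorescent substrate, read 1 h after dosing by electrophoretic mobility shift separation of substrate and product. Single-concentration duplicate screen at 25 uM, then concentration-response up to 50 uM; loss of activity versus DMSO.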
# [15] = biological target: human Vascular Endothelial Growth Factor Receptor 2 (VEGFR2), KDR (gene 3791) (UniProt P35968); experiment: NVS_ENZ_hVEGFR2: NovaScreen (NVS) Enzymatic Assay for human Vascular Endothelial Growth Factor Receptor 2 (VEGFR2) (AID 2283230)
# Sequence of human Vascular Endothelial Growth Factor Receptor 2 (VEGFR2), KDR (gene 3791) (P35968 whole entry, looked up): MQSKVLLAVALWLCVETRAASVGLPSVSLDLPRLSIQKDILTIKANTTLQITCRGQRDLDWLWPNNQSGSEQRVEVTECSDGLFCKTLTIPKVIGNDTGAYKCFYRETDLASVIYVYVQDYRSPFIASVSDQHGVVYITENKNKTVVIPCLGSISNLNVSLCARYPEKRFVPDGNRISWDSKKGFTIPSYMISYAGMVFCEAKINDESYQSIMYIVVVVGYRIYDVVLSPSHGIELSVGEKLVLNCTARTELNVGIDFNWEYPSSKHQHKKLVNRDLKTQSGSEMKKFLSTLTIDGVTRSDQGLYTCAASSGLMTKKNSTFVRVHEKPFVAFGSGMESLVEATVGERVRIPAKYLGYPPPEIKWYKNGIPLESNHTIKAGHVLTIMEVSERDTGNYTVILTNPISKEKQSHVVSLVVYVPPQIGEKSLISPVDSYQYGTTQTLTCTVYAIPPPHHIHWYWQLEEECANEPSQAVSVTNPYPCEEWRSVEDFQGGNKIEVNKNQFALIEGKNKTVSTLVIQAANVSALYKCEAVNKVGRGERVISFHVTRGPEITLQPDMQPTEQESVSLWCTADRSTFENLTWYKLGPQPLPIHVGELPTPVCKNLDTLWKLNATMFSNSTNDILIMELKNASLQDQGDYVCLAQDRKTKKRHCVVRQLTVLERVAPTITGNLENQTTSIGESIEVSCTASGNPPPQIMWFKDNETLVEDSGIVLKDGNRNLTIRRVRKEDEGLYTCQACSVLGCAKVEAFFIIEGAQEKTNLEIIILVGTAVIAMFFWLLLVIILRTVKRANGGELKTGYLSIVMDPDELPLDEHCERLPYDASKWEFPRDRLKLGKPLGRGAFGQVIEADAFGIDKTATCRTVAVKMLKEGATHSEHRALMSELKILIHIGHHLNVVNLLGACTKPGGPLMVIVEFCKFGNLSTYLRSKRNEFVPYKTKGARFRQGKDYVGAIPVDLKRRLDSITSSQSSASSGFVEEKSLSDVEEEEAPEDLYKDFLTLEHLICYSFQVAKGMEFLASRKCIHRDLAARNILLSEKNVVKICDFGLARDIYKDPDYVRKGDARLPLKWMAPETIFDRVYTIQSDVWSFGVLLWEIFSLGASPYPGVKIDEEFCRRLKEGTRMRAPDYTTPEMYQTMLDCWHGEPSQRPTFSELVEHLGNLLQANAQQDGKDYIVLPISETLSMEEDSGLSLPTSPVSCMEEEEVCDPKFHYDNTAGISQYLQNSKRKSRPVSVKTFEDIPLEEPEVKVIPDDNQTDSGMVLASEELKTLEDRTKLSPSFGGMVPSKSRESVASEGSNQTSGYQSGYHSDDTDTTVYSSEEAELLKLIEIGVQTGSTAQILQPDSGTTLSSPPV
# Outline: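 Cell-free recombinant VEGFR2 kinase, fluorescent substrate with electrophoretic mobility-shift separation; read 1 h after dosing. Screened at 25 uM in duplicate, hits to concentration-response up to 50 uM; loss-of-signal versus DMSO.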
# [16] = biological target: sheep Cyclooxygenase-2 (Cox2), PTGS2 (gene 443460) (UniProt P79208); experiment: NVS_ENZ_oCOX2: NovaScreen (NVS) Enzymatic Assay for sheep Cyclooxygenase-2 (Cox2) (AID 2283231)
# Outline: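 Enzyme extracted from ovine placenta tested cell-free; activity read colorimetrically by absorbance 0.66 hour after dosing. Primary screen in duplicate at 25 uM; hits rerun as concentration series to 50 uM, loss of signal versus DMSO baseline.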
# [17] = biological target: rat Catechol-O-Methyl Transferase (COMT), Comt (gene 24267) (UniProt P22734); experiment: NVS_ENZ_rCOMT: NovaScreen (NVS) Enzymatic Assay for rat Catechol-O-Methyl Transferase (COMT) (AID 2283235)
# Sequence of rat Catechol-O-Methyl Transferase (COMT), Comt (gene 24267) (P22734 whole entry, looked up): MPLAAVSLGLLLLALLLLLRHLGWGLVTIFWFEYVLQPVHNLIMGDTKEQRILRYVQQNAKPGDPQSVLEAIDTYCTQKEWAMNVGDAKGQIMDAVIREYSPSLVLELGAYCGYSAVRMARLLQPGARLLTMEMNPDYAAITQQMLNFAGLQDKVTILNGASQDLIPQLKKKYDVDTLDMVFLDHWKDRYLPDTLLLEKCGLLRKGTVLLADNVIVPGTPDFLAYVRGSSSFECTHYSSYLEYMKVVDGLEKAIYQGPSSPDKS
# Outline: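 Cell-free enzyme activity with protein extracted from rat dorsal striatum, measured by HPLC with absorbance detection. Compounds screened at 25 uM in duplicate; actives then run in concentration-response up to 50 uM, loss of signal versus DMSO.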
# [18] = biological target: rat Constitutive Nitric Oxide Synthase (CNOS), Nos1 (gene 24598) (UniProt P29476); experiment: NVS_ENZ_rCNOS: NovaScreen (NVS) Enzymatic Assay for rat Constitutive Nitric Oxide Synthase (CNOS) (AID 2283236)
# Outline: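 Enzyme activity in rat brain membrane preparation, read 1 h after dosing by filter-based radiometric scintillation counting. Primary screen in duplicate at 25 uM; actives (e.g., ≥30% inhibition) then run in concentration-response up to 50 uM.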
compound,measurement,setting,value
O=C(O)c1cc(Oc2ccc(C(F)(F)F)cc2Cl)ccc1[N+](=O)[O-],outcome,[1],inactive
COc1ccc(C(=CC(=O)N2CCOCC2)c2ccc(Cl)cc2)cc1OC,outcome,[2],inactive
N#CSCSC#N,outcome,[3],inactive
same,AC50,[4],11.3 µM (active)
same,outcome,[2],inactive
same,AC50,[5],25 µM (active)
S=C1NCCN1,outcome,[6],inactive
same,outcome,[7],inactive
same,outcome,[5],inactive
same,AC50,[8],14.3 µM (active)
CCCSP(=O)(OCC)Oc1ccc(Br)cc1Cl (centres undefined),AC50,[8],2.32 µM (active)
CN(C)[C@@H]1C(=O)C(C(N)=O)=C(O)[C@@]2(O)C(=O)C3=C(O)c4c(O)cccc4[C@@](C)(O)[C@H]3[C@H](O)[C@@H]12,AC50,[9],11.4 µM (active)
same,outcome,[10],inactive
same,AC50,[11],11.1 µM (active)
same,AC50,[12],17.8 µM (active)
same,AC50,[7],7.51 µM (active) and 13.4 µM (active) and 8.19 µM (active)
same,AC50,[13],3.49 µM (active)
same,outcome,[13],inactive
same,AC50,[14],6.44 µM (active) and 3.42 µM (active) and 969 nM (active)
same,AC50,[15],12.3 µM (active) and 18.2 µM (active)
same,outcome,[15],inactive
same,AC50,[16],1.89 µM (active)
same,AC50,[17],3.33 µM (active) and 1.72 µM (active)
same,AC50,[18],5.33 µM (active)
